# ± gives the standard deviation.
# Tested on: OVCAR-3-derived ovarian cancer stem-like cells (spheroids)
# Assay: cell growth relative to untreated control; higher = more growth (less inhibition)
# Details: 2.29 µM; 96 h
# Summary of the method: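 After trypsin dissociation, OVCAR-3 spheroid-derived stem-like cells were placed in ultra-low attachment 96-well plates at 50,000 cells/mL in stem cell medium and preincubated for 24 h. Treatment at 2.29 uM followed for 96 h at 37°C, 5% CO2, with 4 replicate wells per compound. A 4 h TOX8 resazurin fluorescence read (ex 560/em 590 nm) gave viability, from which percent growth relative to untreated wells was derived after blank subtraction and Grubbs outlier removal.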
row,SMILES,cell growth
1,CC12C(=O)OC(=O)C1(C)C1CCC2O1 (stereo unspecified),91 ± 14%
2,CC(=O)[O][Pb]([O]C(C)=O)([c]1ccccc1)[c]1ccccc1,80.2 ± 14%
3,COC1CC(CC2CCC(C)C(C(C)C(=O)O)O2)OC2(OC(C)(C3CCC(C)(C4OC(C5OC(O)(CO)C(C)CC5C)CC4C)O3)CC2C)C1C (stereo unspecified),64.5 ± 48%
4,C[Si](C)(CN)CN.[Cl][Pt][Cl],137 ± 53%
5,CC(C)C(NC(=O)C(C(C)C)N(C)C)C(=O)N(C)C(C(=O)N1CCCC1C(=O)N1CCCC1C(=O)NCc1ccccc1)C(C)C (stereo unspecified),24.5 ± 8.1%
6,Oc1cccc2cccnc12,80.4 ± 14%
7,COC1C(C)OC(OC2CC(C)(O)Cc3cc4c(c(O)c32)C(=O)c2c(O)cc3c(c2C4=O)OC2OC3(C)C(O)C(N(C)C)C2O)C(OC)C1(C)OC (stereo unspecified),8.5 ± 3.2%
8,CC[C@@]12CCCN3CC[C@]4(c5cccc(OC)c5N(C(C)=O)[C@@H]4CC1)[C@H]32,144 ± 29%
9,CC(=O)[O][Sn]([CH2]c1ccccc1)([CH2]c1ccccc1)[CH2]c1ccccc1,112 ± 25%
10,COC1=C(C)C(=O)C2=C(C1=O)C(CO)N1C(C#N)C3CC4C(C1C2N1CCOC41)N3C (stereo unspecified),14.9 ± 4.6%
11,COc1cc([C@@H]2c3cc4c(c(O)c3C[C@H]3COC(=O)[C@@H]32)OCO4)cc(OC)c1OC,31.1 ± 4.7%
12,CC(=O)O[C@@H]1C[C@H]2O[C@@H]3C=C(C)CC[C@]3(C)[C@]1(C)[C@]21CO1,48.5 ± 11%
13,NP(=O)(Oc1c2occc2cc2ccc(=O)oc12)N(CCCl)CCCl (stereo unspecified),72.2 ± 18%
14,COC1CC(OC2CCC3(C=O)C4CCC5(C)C(C6=CC(=O)OC6)CCC5(O)C4CCC3(O)C2)OC(C)C1OC1OC(CO)C(O)C(O)C1O (stereo unspecified),8.05 ± 3.3%
15,C[C@@H]1CCOC(=O)/C=C/C=C\C(=O)O[C@@H]2C[C@H]3O[C@@H]4[C@@H]5O[C@]5(C)[C@H](O)C[C@]4(COC(=O)[C@H]1O)[C@]2(C)[C@@]31CO1,13.4 ± 5.4%
16,COc1cccc2c1cc([N+](=O)[O-])c1c(C(=O)O)cc3c(c12)OCO3,95.5 ± 14%

row,SMILES,cell growth
1,NCCCNCCSP(=O)(O)O,99.4 ± 12%
2,Cc1cc(N(CCCl)CCCl)ccc1/C=N/NC(=O)Cc1cc(=O)oc2cc(O)ccc12,113 ± 53%
3,CC(C)OP(=O)(OC(C)C)C(N(C)C)P(=O)(OC(C)C)OC(C)C.[Cl][Sn]([Cl])([Cl])[c]1ccccc1,62.2 ± 17%
4,C[C@@H]1CC[C@@]2(OC1)O[C@H]1CC3[C@@H]4CC=C5C[C@@H](O[C@@H]6O[C@H](CO)[C@@H](O[C@@H]7O[C@@H](C)[C@H](O[C@@H]8O[C@@H](C)[C@H](O)[C@@H](O)[C@@H]8O)[C@@H](O)[C@H]7O)[C@H](O)[C@H]6O[C@@H]6O[C@@H](C)C(O)[C@@H](O)[C@H]6O)CC[C@]5(C)[C@H]4CC[C@]3(C)[C@H]1[C@@H]2C (stereo partly specified),8.03 ± 3.1%
5,O=C1NC(=S)NC(=O)C1C(=O)Nc1ccccc1,23.7 ± 5.9%
6,C=C1C(=O)O[C@@H]2C[C@@H](C)[C@@H]3C=CC(=O)[C@@]3(C)[C@@H](O)[C@H]12,14.5 ± 2.5%
7,CCOC(OC1=C(C#N)CCC1)C(C)[Se]c1ccccc1 (stereo unspecified),147 ± 33%
8,N[C@@H](CN(O)N=O)C(=O)O,105 ± 19%
9,CC1Oc2cc3c(-c4c(O)cc(O)c5c(O)c6c(cc45)OC(C)C(C)C6=O)c(O)cc(O)c3c(O)c2C(=O)C1C (stereo unspecified),23.8 ± 48%
10,CO[C@@H]1[C@H](O)C[C@@H](O[C@@H]2C[C@H](Oc3cc4cc5c(c(O)c4c(O)c3C)C(=O)[C@@H](O[C@H]3C[C@@H](O[C@H]4C[C@@H](O[C@H]6C[C@](C)(O)[C@@H](OC(C)=O)[C@H](C)O6)[C@H](O)[C@@H](C)O4)[C@H](O)[C@@H](C)O3)[C@H]([C@H](OC)C(=O)[C@@H](O)[C@@H](C)O)C5)O[C@H](C)[C@@H]2OC(C)=O)O[C@@H]1C,12.5 ± 3.1%
11,CC(=O)O[C@H]1C[C@H](O[C@H]2[C@@H](O)C[C@H](O[C@H]3[C@@H](O)C[C@H](O[C@H]4CC[C@@]5(C)[C@H](CC[C@@H]6[C@@H]5CC[C@]5(C)[C@@H](C7=CC(=O)OC7)CC[C@]65O)C4)O[C@@H]3C)O[C@@H]2C)OC(C)[C@H]1O[C@@H]1O[C@H](CO)[C@@H](O)[C@H](O)[C@H]1O (stereo partly specified),21.7 ± 8.3%
12,COc1cc2c(c3oc4cccc(O)c4c(=O)c13)[C@@H]1C=CO[C@@H]1O2,112 ± 22%
13,CC[C@](C)(O)C(=O)O[C@H]1C(=O)O[C@@H]2C[C@H]3C(C)=CC(=O)[C@@H](O)[C@]3(C)[C@H]3C4(O)OC[C@]32[C@@H]1[C@@H](C)[C@H]4O,35.2 ± 15%
14,CC1=CC(O)C(O)C2(C)C1CC1OC(=O)C(O)C3C(C)C(O)C4(O)OCC13C42 (stereo unspecified),128 ± 36%
15,CCC[CH2][Sn]([CH2]CCC)([CH2]CCC)[O]c1cc(Cl)c(Cl)cc1Cl,8.8 ± 3.7%

# From the supplement of paper PMC3484114
